Active and inactive are the calls of the source.
Legend:
[1] = E. coli DRC41 culture turbidity changes, primary screen, E. coli filamentation inducer project, strain DRC41, OD650, 48 h (AID 1152);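 also: E. coli MC1000 strain DRC41 lacking acrAB efflux pump and sulA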; settings: E. coli DRC41 (acrAB sulA), higher = more signal, called active from +8 up or from −8 down
[2] = small-molecule binders of probe aLefty1, primary screen, biochemical, small-molecule microarray, 635/667 nm fluorescence (AID 1153); settings: higher = more signal;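 also: score merges spot fluorescence with signal-to-noise ratio from the scanned slide images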
[3] = PSAC antagonists in infected red cells, primary screen, cell-based, P. falciparum Indochina, OD700, 1 h (AID 1154); settings: P. falciparum Indochina infected RBC osmotic lysis, higher = more signal, called active from +8 up or from −8 down
[4] = PSAC antagonists in infected red cells, primary screen, cell-based, P. falciparum Indochina, OD700, 2 h (AID 1155);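 also: lysis reports solute entry through the parasite surface anion channel PSAC; channel blockers reduce lysis of infected cells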; settings: P. falciparum Indochina infected erythrocytes, osmotic lysis OD700; higher = more signal, called active from +8 up or from −8 down
[5] = osmotic lysis modulators in infected erythrocytes, primary screen, PSAC antagonist project, cell-based, P. falciparum Indochina, OD700, 3 h (AID 1156); settings: higher = more signal, called active from +8 up or from −8 down
[6] = PSAC antagonists in infected red cells, primary screen, cell-based, P. falciparum Indochina, OD700, 18 h (AID 1157); settings: P. falciparum Indochina infected erythrocytes, osmotic lysis OD700, 18 h; higher = more signal, called active from +8 up or from −8 down
[7] = modulators of S6 phosphorylation in cells, primary screen, cell-based, A549, cytoblot, luminescence, serum-stimulated (AID 1158); settings: A549 phospho-S6 cytoblot, 5 h, higher = more signal;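 also: serum-stimulated A549 lung adenocarcinoma cells; signal is phosphorylated S6 detected by cytoblot immunostaining with HRP secondary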
[8] = biological target: NADPH oxidase 2 (Homo sapiens) (UniProt P04839); assay: NOX2-dependent H2O2 signal modulators, primary screen, NOX inhibitor project, cell-based, HEK293-NOX2, PMA-stimulated, Amplex Red fluorescence (AID 1159); settings: 45 min, higher = more signal, called active from +8 up or from −8 down; also: test concentration not given here
[9] = biological target: NADPH oxidase 4 (Homo sapiens) (UniProt Q9NPH5); assay: NOX4-dependent H2O2 signal modulators, primary screen, NOX inhibitor project, cell-based, HEK293-NOX4, tetracycline-induced, Amplex Red fluorescence (AID 1160); settings: 45 min, higher = more signal, called active from +8 up or from −8 down
[10] = biological target: NADPH oxidase 5 (Homo sapiens) (UniProt Q96PH1); assay: NOX5-dependent H2O2 signal modulators, primary screen, NOX inhibitor project, cell-based, HEK293-NOX5, Amplex Red fluorescence (AID 1161); settings: HEK293-NOX5, ionomycin, 45 min, higher = more signal
NADPH oxidase 5 (Homo sapiens), sequence (Q96PH1 whole entry, looked up): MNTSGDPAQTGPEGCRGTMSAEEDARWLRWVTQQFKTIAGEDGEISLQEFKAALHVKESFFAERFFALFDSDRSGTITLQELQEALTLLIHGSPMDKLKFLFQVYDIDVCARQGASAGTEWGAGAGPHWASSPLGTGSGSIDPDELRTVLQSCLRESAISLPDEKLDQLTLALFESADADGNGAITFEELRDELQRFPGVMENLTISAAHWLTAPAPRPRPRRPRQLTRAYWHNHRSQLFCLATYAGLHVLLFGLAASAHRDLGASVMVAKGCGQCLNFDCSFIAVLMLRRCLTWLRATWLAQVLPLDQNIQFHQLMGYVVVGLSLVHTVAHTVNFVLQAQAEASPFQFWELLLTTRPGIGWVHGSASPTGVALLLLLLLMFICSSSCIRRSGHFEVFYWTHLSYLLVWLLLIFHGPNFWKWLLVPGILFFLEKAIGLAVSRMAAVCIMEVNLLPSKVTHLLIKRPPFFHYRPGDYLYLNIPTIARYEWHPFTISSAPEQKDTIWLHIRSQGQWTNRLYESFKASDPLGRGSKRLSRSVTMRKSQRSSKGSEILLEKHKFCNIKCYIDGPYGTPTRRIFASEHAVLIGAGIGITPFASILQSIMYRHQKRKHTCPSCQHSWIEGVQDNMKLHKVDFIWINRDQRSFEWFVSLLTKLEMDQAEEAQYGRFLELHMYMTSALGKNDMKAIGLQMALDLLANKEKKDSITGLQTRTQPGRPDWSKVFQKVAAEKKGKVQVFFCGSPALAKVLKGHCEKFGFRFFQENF

NADPH oxidase 2 (Homo sapiens), sequence (P04839 whole entry, looked up): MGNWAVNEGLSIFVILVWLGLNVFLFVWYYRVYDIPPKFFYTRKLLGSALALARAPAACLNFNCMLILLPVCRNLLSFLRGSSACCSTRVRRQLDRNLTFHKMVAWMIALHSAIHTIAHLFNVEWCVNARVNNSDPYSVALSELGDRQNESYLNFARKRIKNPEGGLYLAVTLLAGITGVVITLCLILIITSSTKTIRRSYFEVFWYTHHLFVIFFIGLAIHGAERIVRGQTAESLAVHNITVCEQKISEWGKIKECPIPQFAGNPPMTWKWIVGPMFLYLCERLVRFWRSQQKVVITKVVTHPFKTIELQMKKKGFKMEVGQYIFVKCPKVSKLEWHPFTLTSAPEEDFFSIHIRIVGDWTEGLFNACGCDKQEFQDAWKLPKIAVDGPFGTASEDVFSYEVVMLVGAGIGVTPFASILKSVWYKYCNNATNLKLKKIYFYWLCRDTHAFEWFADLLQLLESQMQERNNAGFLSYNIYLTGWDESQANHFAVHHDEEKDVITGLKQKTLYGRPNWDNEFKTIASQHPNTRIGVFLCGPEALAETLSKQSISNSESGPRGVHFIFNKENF
NADPH oxidase 4 (Homo sapiens), sequence (Q9NPH5 whole entry, looked up): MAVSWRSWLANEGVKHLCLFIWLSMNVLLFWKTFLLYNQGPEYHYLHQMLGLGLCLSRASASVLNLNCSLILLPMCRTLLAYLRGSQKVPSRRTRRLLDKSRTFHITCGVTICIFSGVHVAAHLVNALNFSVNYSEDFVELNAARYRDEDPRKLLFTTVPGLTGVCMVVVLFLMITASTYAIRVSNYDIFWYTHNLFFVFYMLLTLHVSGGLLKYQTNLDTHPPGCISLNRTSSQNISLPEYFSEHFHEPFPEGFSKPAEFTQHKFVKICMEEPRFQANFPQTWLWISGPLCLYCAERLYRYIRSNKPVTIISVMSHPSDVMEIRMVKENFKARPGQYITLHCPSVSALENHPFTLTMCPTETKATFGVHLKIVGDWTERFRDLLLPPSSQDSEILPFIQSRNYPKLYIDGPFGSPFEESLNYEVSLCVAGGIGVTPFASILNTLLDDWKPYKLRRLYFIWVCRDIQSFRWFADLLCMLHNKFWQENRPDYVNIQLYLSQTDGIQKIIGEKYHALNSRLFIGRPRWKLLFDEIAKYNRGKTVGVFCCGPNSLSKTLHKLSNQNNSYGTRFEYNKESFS

| Structure (SMILES) | z-score [1] | composite z-score [2] | z-score [3] | z-score [4] | z-score [5] | z-score [6] | z-score [7] | z-score [8] | z-score [9] | z-score [10] |
| --- | --- | --- | --- | --- | --- | --- | --- | --- | --- | --- |
| C[N+](C)(C)CCCCNC(=O)[C@H]1C[C@H]2C(=O)N[C@@H](Cc3ccccc3)C(=O)N2[C@H]1c1cccc(OCCO)c1 | 0.0946 (inactive) | 0.186 | 5.34 (inactive) | 0.772 (inactive) | -0.835 (inactive) | 0.818 (inactive) | 0.17 | -0.423 (inactive) | -0.824 (inactive) | -0.418 |
| CC=CC(O)C1C=CC2C(=O)NC(=O)C2N1Nc1ccc(Cl)cc1Cl (stereo not given) | -1.56 (inactive) | 0.169 | 0.76 (inactive) | 0.786 (inactive) | 0.0682 (inactive) | 1.29 (inactive) | -0.637 | -1.35 (inactive) | -4.61 (inactive) | -3.02 |
| COc1ccc([Si](C)(C)[C@@H]2[C@@H](CC(=O)N3CCC[C@H]3CO)O[C@]3(C(=O)N(Cc4cccc(N5CCCCC5=O)c4)c4ccccc43)[C@H]2C)cc1 | 0.422 (inactive) | 0.0046 | 3.85 (inactive) | 1.23 (inactive) | -1.02 (inactive) | 0.278 (inactive) | 0.067 | 2.88 (inactive) | 1.64 (inactive) | 4.73 |
| COCCn1c(C(=O)N(C)C)cc2c1C[C@H]1CN(C(=O)c3ccccc3)[C@@](Cc3ccc(OC)cc3)(C(=O)OC)[C@@H]21 | -1.18 (inactive) | 0.256 | 5.82 (inactive) | 0.846 (inactive) | 1.36 (inactive) | 1.23 (inactive) | -0.164 | 0.556 (inactive) | 1.43 (inactive) | 1.24 |
| O=C1OCCC=C[C@H]2OC34C=CCN(c5ccc6ccccc6c5)C(=O)[C@H]3N(CCO)C(=O)[C@@H]4C12 (stereo not given in full) | -0.701 (inactive) | -0.815 | 0.809 (inactive) | 0.791 (inactive) | 1.11 (inactive) | 0.332 (inactive) | -0.366 | 1.47 (inactive) | -0.0539 (inactive) | 2.41 |
| C[C@@H]1ON(c2ccccc2)[C@H](c2ccccc2)[C@H]1C(=O)O | -0.0929 (inactive) | 0.106 | 0.348 (inactive) | -0.299 (inactive) | -0.142 (inactive) | -0.136 (inactive) | 0.0366 | -0.436 (inactive) | 0.24 (inactive) | 0.46 |
| NC(=O)NCC#Cc1ccc2c(c1)[C@]1(C(=O)N2)[C@H](c2ccc(OCCO)cc2)N2[C@H](c3ccccc3)[C@H](c3ccccc3)OC(=O)[C@H]2[C@@H]1C(=O)NC[C@H](O)c1ccccc1 | 2.63 (inactive) | 0.0183 | 1.06 (inactive) | -0.573 (inactive) | -0.88 (inactive) | -1.81 (inactive) | 0.713 | 2 (inactive) | 0.314 (inactive) | 0.742 |

Reference: PubChem BioAssay
